Test results as given in PubChem BioAssay (NCATS).

Molecular target: Glucocorticoid receptor (Homo sapiens) (UniProt P04150)
Assay: GR-GFP Redistribution (AID 450)
Conditions: U2OS GR-GFP nuclear translocation, laser cytometry, 2 h; series mostly up to 20.6 µM;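 active means compounds whose dose series gives a full or clear partial fitted curve of increased nuclear translocation; inconclusive means weak partial curve or effect only at the top dose; inactive means no dose-dependent translocation response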
Potency means the concentration at half of the fitted maximal effect.

Chain of Glucocorticoid receptor (Homo sapiens) (P04150 whole entry, looked up): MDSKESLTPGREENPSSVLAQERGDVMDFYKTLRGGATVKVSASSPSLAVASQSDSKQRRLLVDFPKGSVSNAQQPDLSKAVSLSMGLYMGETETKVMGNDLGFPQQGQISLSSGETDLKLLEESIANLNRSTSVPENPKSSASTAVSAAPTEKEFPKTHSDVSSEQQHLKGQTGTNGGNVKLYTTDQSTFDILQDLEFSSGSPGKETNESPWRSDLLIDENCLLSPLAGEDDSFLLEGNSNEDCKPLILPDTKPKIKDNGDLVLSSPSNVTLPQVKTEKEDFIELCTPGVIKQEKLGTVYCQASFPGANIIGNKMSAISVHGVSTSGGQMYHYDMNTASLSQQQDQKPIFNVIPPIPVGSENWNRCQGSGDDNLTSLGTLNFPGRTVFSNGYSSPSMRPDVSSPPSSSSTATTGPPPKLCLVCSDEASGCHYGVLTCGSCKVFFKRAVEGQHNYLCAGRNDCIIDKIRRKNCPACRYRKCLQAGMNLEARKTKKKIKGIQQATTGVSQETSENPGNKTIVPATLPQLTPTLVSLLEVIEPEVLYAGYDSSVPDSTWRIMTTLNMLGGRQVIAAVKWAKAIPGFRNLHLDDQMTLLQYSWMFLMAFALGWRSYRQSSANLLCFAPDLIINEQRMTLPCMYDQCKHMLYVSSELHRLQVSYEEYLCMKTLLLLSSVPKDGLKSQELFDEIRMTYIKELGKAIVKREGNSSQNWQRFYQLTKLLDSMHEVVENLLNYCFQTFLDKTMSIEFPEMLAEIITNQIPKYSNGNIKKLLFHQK

Potency, inactive:
C=CCNC(=O)C(C#N)c1nc2ccccc2nc1N1CCCCCC1 (stereo not given) > 20.6 µM
Clc1ccc(-c2nnc3sc(Cc4cccs4)nn23)cc1 > 20.6 µM
Cn1c(N2CCOCC2)nc2c1c(=O)n(Cc1ccc(Cl)c(Cl)c1)c(=O)n2C > 20.6 µM
COc1ccc(/C(O)=C2\C(=O)C(=O)N(c3cc(C)on3)C2c2ccccc2OC)cc1 (stereo not given) > 20.6 µM
COc1cccc(-c2nc(NCC3CCCO3)c3ccccc3n2)c1O (stereo not given) > 20.6 µM
Cc1ccnc(N2CCN(c3cc(C)c(C#N)c4nc5ccccc5n34)CC2)c1 > 20.6 µM
CCN1CCN(c2nc3c(C)cccn3c(=O)c2/C=C(\C#N)S(=O)(=O)c2ccc(C)cc2)CC1 > 20.6 µM
CCSc1nnc(NC(=O)C(CC)(C(F)(F)F)C(F)(F)F)s1 > 20.6 µM
Cc1c([C@H]2[C@@H](CC#N)C2(C)C)c2ccccc2n1C > 20.6 µM
CCCCNC(=O)C(C#N)c1nc2ccccc2nc1N1CCN(c2ccccc2F)CC1 (stereo not given) > 20.6 µM
CN(C)CCCN1C(=O)C(=O)/C(=C(/O)c2ccccc2)C1c1ccccn1 (stereo not given) > 20.6 µM
COCc1cc(=O)[nH]c(Nc2nc3ccc(C)cc3o2)n1 > 20.6 µM
CC(C)(C)c1cc(-c2ccco2)c(C#N)c(SCC#N)n1 > 20.6 µM
CCOC(=O)c1ccc(N=Cc2nc(-c3ccccc3)oc2OC(C)=O)cc1 > 20.6 µM
CC(C)(C)C1CCC2(CC1)C(C#N)=C(SCC(=O)Nc1ccccc1)NC(=O)C2C#N (stereo not given) > 20.6 µM
CN1CCc2c(sc3c2c(=O)n(-c2ccccc2)c2nnc(SCc4ccccc4)n32)C1 > 20.6 µM
N#CC(C#N)C(c1ccsc1)c1c(-c2ccccc2)[nH][nH]c1=O (stereo not given) > 20.6 µM
CSc1nc2sc3c(c2c2nnnn12)CCCC3 > 20.6 µM
CC1CCN(c2oc(-c3ccccc3Cl)nc2C#N)CC1 > 20.6 µM
Cc1ccccc1-c1nn2c(-c3ccccc3)nnc2s1 > 20.6 µM
Oc1oc(-c2ccco2)nc1C=Nc1cccc(Cl)c1 > 20.6 µM
N#CC1=C(N)C(C#N)(C#N)[C@H](c2ccncc2)[C@H]2CN(C(=O)OCc3ccccc3)CC=C12 > 20.6 µM
CCCc1cc(-c2nc(N)ncc2-c2ccc3c(c2)OCCCO3)c(O)cc1OC > 20.6 µM
CC(C)C[C@H]1C(=O)N2CCC[C@H]2[C@]2(O)O[C@](NC(=O)[C@@H]3C=C4c5cccc6[nH]c(Br)c(c56)CC4N(C)C3)(C(C)C)C(=O)N12 (stereo not given in full) > 20.6 µM
CN=C(c1ccco1)n1c(=S)nc(-c2ccco2)n(C)c1=S > 20.6 µM
N#Cc1c(N)n(CCOC(=O)c2ccc(Cl)cc2)c2nc3ccccc3nc12 > 20.6 µM
CC(C)(C)c1nnc2sc(SCC(=O)c3ccccc3)nn2c1=O > 20.6 µM
N#Cc1cc(Oc2cccc3cccnc23)c(-n2nnc3ccccc32)cc1C#N > 20.6 µM
CCOC(=O)CSc1nnc2n(Cc3ccccc3)c(=O)c3c4c(sc3n12)CCC4 > 20.6 µM
Clc1ccc2nc(N3CCNCC3)nc(-c3ccccc3)c2c1 > 20.6 µM
C=CCNc1nnc(SC2CC(=O)N(c3ccc(OC)cc3)C2=O)s1 (stereo not given) > 20.6 µM
CC(C)N1CC=C2C(C#N)=C(N)C(C#N)(C#N)C(c3ccccc3)C2C1 (stereo not given) > 20.6 µM
CCCSc1nnc(NC(=O)Nc2ccc(F)cc2)s1 > 20.6 µM
C=CCOC(=O)C(C#N)c1nc2ccccc2nc1N1CCN(c2ccccc2OCC)CC1 (stereo not given) > 20.6 µM
CN1CCc2nc(SCC(=O)Nc3ccc(Cl)cc3)c(C#N)cc2C1 > 20.6 µM
CCOc1ccc(S(=O)(=O)NC(C)(C)C)cc1-c1nc2c(C(C)(C)C)nn(C)c2c(=O)[nH]1 > 20.6 µM
CCOC(=O)C1=C(CSc2nc3c(cc2C#N)CN(C)CC3)OC(N)=C(C#N)C1c1ccccc1 (stereo not given) > 20.6 µM
C/C(=N\O)c1ccc2[nH]ccc2c1 > 20.6 µM
CN1CC2(C)CN(C(c3ccccc3)c3ccccc3)CC(C)(C1)C2O (stereo not given) > 20.6 µM
Fc1ccc2[nH]c3c(N4CCSCC4)ncnc3c2c1 > 20.6 µM
